Results on five molecules are retold here after PubChem BioAssay.

Assay [1] is described as follows: stimulators of nuclear beta-catenin in C2C12, primary screen, imaging, WNT3A-conditioned medium, mouse C2C12, NPC library (AID 1117326; in the data active = nuclear beta-catenin stimulation mostly above about 4.2%, no sharp cut-off; inactive = mostly below about 10%). Particulars: stronger effect = higher value.
Assay [2] can be described thus: stimulators of insulin release from INS-1E, primary screen, cell-based, 5 mM glucose, NPC library (AID 1117329;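 active = compound raises insulin release from rat beta cells at 5 mM glucose, no numeric limit stated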). Particulars: rat INS-1E insulin secretion, at 10 µM, stronger effect = higher value.
Assay [3] in a line: growth inhibition of GSK3B-pretreated HCT116 cells – cell-based, CellTiter-Glo, 0.2 to 20 µM (AID 1117336;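 active = compounds lowering colon cancer cell viability after pretreatment blocking the GSK3B kinase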). Particulars: HCT116 viability after GSK3B inhibitor, at 20 µM, stronger effect = higher value. (In general: Cellular ATP, detected with luciferase, serves as a proxy for viable cell number.)
Assay [4] can be described thus: inhibition of endothelial tube formation, primary screen, imaging, VEGF stimulated, CD31 staining, tube area, NPC library (AID 1117340;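 active = compound that reduces growth-factor-driven endothelial tube area in a mixed cell culture, no cutoff stated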). Particulars: VEGF-stimulated ADSC/ECFC co-culture, at 10 µM, stronger effect = higher value.
Assay [5] is described as follows: glucagon-like peptide 1 release enhancers, primary assay, NCI-H716 cell line, NPC library (AID 1117341;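 active = compound raises GLP1 secretion from the human gut endocrine cells, with no numeric limit stated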). Particulars: NCI-H716 cells, at 10 µM, stronger effect = higher value.
A short description of assay [6]: HCT116 colon cancer cell growth inhibition, primary screen, CellTiter-Glo luminescence, NPC library (AID 1117342;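 active = compounds that lower survival of HCT116 colon cancer cells in the luminescence readout, no numeric limit stated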). Particulars: at 20 µM (top of the series).
Assay [7] is described as follows: CellTiter-Glo luminescent readout of SW480 viability loss, NPC library primary (AID 1117343;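 active = compounds that lower viability of the colon cancer cells in the luminescence readout, with no numeric limit stated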). Particulars: CellTiter-Glo luminescence; at 20 µM (top of the series).
Assay [8] is described as follows: decreased DLD-1 cellular survival, CellTiter-Glo luminescent readout, NPC compound collection, primary HTS (AID 1117346;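 active = compounds that lower survival of DLD-1 colon cancer cells in the luminescence readout, no cutoff given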). Particulars: DLD-1 viability, CellTiter-Glo luminescence; at 20 µM (top of the series).
The target of assay [9] is 6-phosphogluconate dehydrogenase, decarboxylating (Homo sapiens) (UniProt P52209). Kind of assay: 6PGD enzyme inhibitors, primary screen, biochemical, human, recombinant enzyme, NADPH absorbance (AID 1159550;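 active = at least 20% inhibition of 6-phosphogluconate dehydrogenase activity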). Conditions: recombinant 6PGD, NADPH absorbance 341 nm; at 10 µM; stronger effect = higher value.
Assay [10] concerns the target Mitogen-activated protein kinase 7 (Homo sapiens) (UniProt Q13164). Kind of assay: ERK5 transactivation activators in reporter cells, primary screen, cell-based, HTS (AID 1508626;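 active = luciferase signal above three times the same-plate solvent-only control wells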;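 note: luciferase driven by Gal4-ERK5 fusion binding five Gal4 sites before minimal TATA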). Particulars: HeLa Gal4-ERK5 transactivation, 18 h, at 5 µM, stronger effect = higher value.
A short description of assay [11]: liver-stage malaria parasite growth inhibition, primary screen, cell-based, HepG2, luciferase luminescence, HepG2 viability (AID 624349; in the data active = parasite load remaining mostly below about 12%, no sharp cut-off; inactive = mostly above about 10%;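 note: 100% = mean of DMSO negative control wells on the same plate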). Conditions: P. berghei liver stage in HepG2, luciferase luminescence, concentration not given here; parasite load remaining: stronger effect = lower value; viability: measured here: HepG2 viability without parasites.
Assay [12] is described as follows: differential killing of epithelial or mesenchymal cells, primary screen, imaging, PC-3E GFP, TEM4-18 mCherry, co-culture (AID 1345086;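 active = compounds killing one labelled cell type while sparing the other, by normalised counts and ratio limits, not self-fluorescent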;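 for all read-outs here: cells exposed to compound for 72 h before imaging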;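 for red/green cell ratio (normalised): normalised mesenchymal count divided by normalised epithelial count so high means epithelial killing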). Conditions: imaging cell counts, at 1 µM; for red/green cell ratio (normalised): actives lie on both sides.
A short description of assay [13]: survival rescue of mitochondrial mutant cells in low glucose, primary screen, MELAS cybrids, Rieske KO mouse fibroblasts, CellTiter-Glo (AID 1508586;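 active = mean z-score across replicates of 1.96 or higher in either the MELAS or the Rieske mutant cell line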;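 note: z relative to plate mean and SD of compound and empty wells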).
In assay [14] the target is NAD(+) hydrolase SARM1 (Homo sapiens) (UniProt Q6SZW1). Kind of assay: SARM1 TIR NADase inhibitors, cell lysate, NAD-Glo luminescence (AID 1508614;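 active = compound whose remaining NAD level is above about 45 nM, limit read from the data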;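 note: higher remaining NAD means stronger inhibition of SARM1 NADase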). Particulars: SAM-TIR HEK293T lysate NADase, at 1 µM, stronger effect = higher value.
Assay [15] is described as follows: viability rescue of complex I mutant cybrids, primary screen, cell-based, galactose medium, ATP luminescence (AID 1645843).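 Note: positive z means more ATP and so rescue of galactose-driven cybrid death.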 Conditions: complex I mutant cybrid cells, 72 h, stronger effect = higher value.
Assay [16] can be described thus: sensitizers of A549 cells to miR-34 induction, primary screen, imaging, A549 dox-inducible miR-34, nuclei and caspase counts (AID 1347080;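 active = compounds whose cell count with miR-34 switched on is under 0.7 times the count with it off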). Conditions: A549 miR-34 inducible, Hoechst nuclei count, 48 h.
[17] abbreviates: measured here: epithelial PC-3E GFP cell survival.
Setting [18] is: measured here: mesenchymal TEM4-18 mCherry cell survival.
[19] abbreviates: MELAS cybrid survival, CellTiter-Glo 48 h, stronger effect = higher value.
Setting [20] is: Rieske KO mouse fibroblast survival, CellTiter-Glo 72 h.
[21] abbreviates: measured here: relative caspase fold change +Dox/-Dox.
The mark [22] stands for this setting: measured here: total cells with miR-34 induction, stronger effect = lower value.
[23] abbreviates: measured here: total cells without miR-34 induction.

SMILES strings stand for the structures. Values joined by “and” are separate entries in the source; they are usually repeats but may differ in a detail not shown here. Equal entries are not always repeated. Active and inactive are the calls of the source.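 Rule for the calls, unless noted: active = z-score of at least 1.8 in each of two replicates, scored against plate mean and spread of sample wells; inactive = the rest.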

NAD(+) hydrolase SARM1 (Homo sapiens), sequence (Q6SZW1 whole entry, looked up): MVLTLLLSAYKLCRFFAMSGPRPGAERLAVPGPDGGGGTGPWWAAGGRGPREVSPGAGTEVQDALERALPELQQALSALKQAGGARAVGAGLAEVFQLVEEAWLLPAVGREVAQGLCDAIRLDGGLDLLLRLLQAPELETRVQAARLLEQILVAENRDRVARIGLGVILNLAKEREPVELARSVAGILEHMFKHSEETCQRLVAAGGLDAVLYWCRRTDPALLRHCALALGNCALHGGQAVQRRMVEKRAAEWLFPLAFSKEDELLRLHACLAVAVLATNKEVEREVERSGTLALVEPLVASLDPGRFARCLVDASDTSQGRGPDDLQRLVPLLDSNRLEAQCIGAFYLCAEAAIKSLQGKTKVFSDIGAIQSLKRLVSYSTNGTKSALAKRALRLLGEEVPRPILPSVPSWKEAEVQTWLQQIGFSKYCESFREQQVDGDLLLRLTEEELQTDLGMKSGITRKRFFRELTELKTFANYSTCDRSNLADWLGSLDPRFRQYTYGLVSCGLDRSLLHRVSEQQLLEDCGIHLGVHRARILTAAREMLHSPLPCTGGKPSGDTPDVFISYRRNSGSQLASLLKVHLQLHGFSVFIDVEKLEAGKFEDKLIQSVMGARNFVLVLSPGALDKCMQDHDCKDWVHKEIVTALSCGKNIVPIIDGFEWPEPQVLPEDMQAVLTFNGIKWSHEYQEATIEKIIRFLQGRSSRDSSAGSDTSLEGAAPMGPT
6-phosphogluconate dehydrogenase, decarboxylating (Homo sapiens), sequence (P52209 whole entry, looked up, the tested form may be a part): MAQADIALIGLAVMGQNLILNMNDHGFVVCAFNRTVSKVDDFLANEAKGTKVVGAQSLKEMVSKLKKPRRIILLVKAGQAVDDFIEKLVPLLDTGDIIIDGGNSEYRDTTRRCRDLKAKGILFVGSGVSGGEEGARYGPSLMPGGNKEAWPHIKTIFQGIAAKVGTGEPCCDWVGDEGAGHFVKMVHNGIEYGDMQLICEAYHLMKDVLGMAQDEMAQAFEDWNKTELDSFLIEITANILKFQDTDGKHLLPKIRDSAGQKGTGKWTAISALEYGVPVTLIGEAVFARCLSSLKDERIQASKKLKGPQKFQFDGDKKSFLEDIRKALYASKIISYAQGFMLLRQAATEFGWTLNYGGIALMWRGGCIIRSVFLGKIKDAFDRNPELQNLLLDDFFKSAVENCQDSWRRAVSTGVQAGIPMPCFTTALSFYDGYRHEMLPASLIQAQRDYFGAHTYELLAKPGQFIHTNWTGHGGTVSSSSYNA
Mitogen-activated protein kinase 7 (Homo sapiens), sequence (Q13164 whole entry, looked up, the tested form may be a part): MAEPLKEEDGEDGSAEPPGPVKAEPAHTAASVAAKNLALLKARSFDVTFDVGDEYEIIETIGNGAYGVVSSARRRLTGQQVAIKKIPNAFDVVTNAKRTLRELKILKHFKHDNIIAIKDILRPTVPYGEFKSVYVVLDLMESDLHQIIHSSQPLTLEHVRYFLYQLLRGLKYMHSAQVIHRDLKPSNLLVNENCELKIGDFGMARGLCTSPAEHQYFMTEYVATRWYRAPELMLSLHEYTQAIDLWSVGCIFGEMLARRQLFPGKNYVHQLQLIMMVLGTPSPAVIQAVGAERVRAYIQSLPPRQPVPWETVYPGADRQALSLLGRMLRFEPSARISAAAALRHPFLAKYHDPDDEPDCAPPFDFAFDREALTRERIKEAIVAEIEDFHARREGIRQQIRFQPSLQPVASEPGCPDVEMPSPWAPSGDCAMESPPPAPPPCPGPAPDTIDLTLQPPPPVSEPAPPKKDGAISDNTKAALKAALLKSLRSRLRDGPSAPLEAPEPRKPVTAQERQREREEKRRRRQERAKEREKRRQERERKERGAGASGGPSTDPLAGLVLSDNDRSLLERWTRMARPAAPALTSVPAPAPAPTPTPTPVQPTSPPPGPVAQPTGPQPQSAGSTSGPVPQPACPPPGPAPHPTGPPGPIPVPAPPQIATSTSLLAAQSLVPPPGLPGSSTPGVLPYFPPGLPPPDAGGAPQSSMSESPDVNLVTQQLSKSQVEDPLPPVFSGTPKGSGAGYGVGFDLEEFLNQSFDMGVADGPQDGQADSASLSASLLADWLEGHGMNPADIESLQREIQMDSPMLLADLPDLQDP

A word on the inhibition: it is the drop in the measured response relative to a control, in per cent. As to `Clc1ccc(C(c2ccc(Cl)cc2)C(Cl)(Cl)Cl)cc1`, the nuclear beta-catenin stimulation was 0.9% (inactive) in assay [1] (at 10 µM) and -0.7% in assay [1] (stimulation, at 2 µM). The insulin secretion stimulation in assay [2] is 2.7% (inactive). Further, the viability decrease in assay [3] was 94.4% (active). For the same molecule, in assay [4], the tube area decrease was 18.6% (inactive). Moreover, the GLP1 secretion stimulation in assay [5] is 2.8% (inactive). Also, the inhibition of viability in assay [6] is 73.4% (active). The viability decrease (inhibition) is 124% (active) in assay [7] and 84.5% (active) in assay [8]. Also, the inhibition in [9] is 4.6% (inactive). The luciferase signal in assay [10] was 48 AU (inactive).

Broadly, the viability is a read-out of living cells in per cent, often relative to untreated cells. Turning to `CNCC(O)c1ccc(O)cc1` (stereo unspecified), the parasite load remaining in assay [11] was 81.5% (inactive) and 59.8% (inactive). In addition, in [11], the viability was 69.8% and 68.9%. The nuclear beta-catenin stimulation in assay [1] (at 10 µM) was -0.1% (inactive); in assay [1] (stimulation, at 2 µM), -2.7%. Further, the insulin secretion stimulation in assay [2] is 0.25% (inactive). In assay [3], the viability decrease was 14.7% (inactive). The tube area decrease in assay [4] was -15.1% (inactive). For the same molecule, the GLP1 secretion stimulation in [5] was 0.1% (inactive). For the same molecule, the inhibition of viability in assay [6] was -4% (inactive). The viability decrease (inhibition) is -14.6% (inactive) in assay [7] and -3.7% (inactive) in [8]. The red/green cell ratio (normalised) in assay [12] is 1.1 (inactive). Also, the normalised cell number in assay [12] (setting [17]) amounted to 0.84; in assay [12] (setting [18]), 0.92. The z-score is -0.35 (inactive) and -0.388 (inactive) and -0.264 (inactive) in assay [13] (setting [19]); -0.247 and -0.0924 and -0.396 in [13] (setting [20]); 0.82 (inactive) and 0.285 (inactive) in [15]. The remaining NAD in assay [14] was 10 nM (inactive).

On to `NP(N)(=O)NC(=O)c1ccc(F)cc1`, for which the nuclear beta-catenin stimulation in assay [1] (at 10 µM) was 0.1% (inactive); in assay [1] (stimulation, at 2 µM) it was 0.9%. The insulin secretion stimulation in assay [2] is -0.7% (inactive). Further, the viability decrease in [3] was -1.25% (inactive). In addition, in [4], the tube area decrease was -20.9% (inactive). Also, the GLP1 secretion stimulation in assay [5] is 1.1% (inactive). Also, the inhibition of viability in [6] was -0.3% (inactive). The viability decrease (inhibition) is 31.5% (inactive) in assay [7] and 6.6% (inactive) in [8]. Moreover, the red/green cell ratio (normalised) in [12] is 0.99 (inactive). Also, the normalised cell number in assay [12] (setting [17]) was 0.92; in assay [12] (setting [18]) it was 0.91. Also, the fold change is 0.935 (inactive) and 0.913 (inactive) in assay [16] (stronger effect = lower value); 0.958 and 0.851 in [16] (setting [21]). In addition, the cell count in assay [16] (setting [22]) is 8980 and 8200; in assay [16] (setting [23]), 9600 and 8990. In addition, the remaining NAD in [14] was 10 nM (inactive). Moreover, the z-score in assay [15] was -0.31 (inactive).

As for `C[N+]1(CCC(C(N)=O)(c2ccccc2)c2ccccc2)CCCCC1`, in assay [11], the parasite load remaining is 104% (inactive). Further, in [11], the viability was 70.3%. Also, the nuclear beta-catenin stimulation in assay [1] (at 10 µM) is 0.3% (inactive); in assay [1] (stimulation, at 2 µM), 0.3%. Further, the insulin secretion stimulation in assay [2] is 0.55% (inactive). Also, the viability decrease in assay [3] is 13.5% (inactive). In assay [4], the tube area decrease was -8.4% (inactive). The GLP1 secretion stimulation in assay [5] is 1.2% (inactive). Also, the inhibition of viability in assay [6] is -21.6% (inactive). Besides, the results for the viability decrease (inhibition) in assay [7] and in assay [8] were -9.7% (inactive) and -24.2% (inactive), respectively. Also, the fold change is 0.846 (inactive) in assay [16] (stronger effect = lower value) and 2.2 in [16] (setting [21]). In addition, the cell count in assay [16] (setting [22]) worked out at 8180; in assay [16] (setting [23]), 9670. In assay [15], the z-score was 0.675 (inactive).

Regarding `C#CCN(C)[C@H](C)Cc1ccccc1`, the nuclear beta-catenin stimulation is -2% (inactive) in [1] (at 10 µM) and 0.7% in [1] (stimulation, at 2 µM). For the same molecule, in assay [2], the insulin secretion stimulation was 1.2% (inactive). In addition, the viability decrease in [3] is 1.9% (inactive). The tube area decrease in assay [4] is -3.8% (inactive). Besides, the GLP1 secretion stimulation in [5] was 1.9% (inactive). The inhibition of viability in assay [6] is 6.37% (inactive). The viability decrease (inhibition) in [7] is 10.9% (inactive); in assay [8] it was 8.8% (inactive). Moreover, the z-score in [13] (setting [19]) is -1.17 (inactive) and -0.00892 (inactive); in assay [13] (setting [20]) it was -0.0749 and -0.112; in [15], 1.24 (inactive) and 0.63 (inactive). Moreover, in assay [14], the remaining NAD was 10 nM (inactive).
